# Hit rate of the full screen: of about 370,000 compounds, about 6,800 (1.8%) were called active. What follows is part of a selection rich in actives, with near analogues and random picks from the rest. Values without a mark were called inactive.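 How the source made its calls: active means activation above a cutoff set at the mean of all screened compounds plus 3 SD (cut at about 10% in these data); inactive means the rest.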
# Test system: Nuclear hormone receptor DAF-12 (Heterodera glycines), GAL4 fusion
# Test: H. glycines DAF-12 receptor agonists, primary screen, cell-based, luminescence, HEK293, GAL4 fusion, UAS-luciferase (AID 687014);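 further: 0% = DMSO wells and 100% = sodium butyrate wells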
# Details: HEK293 GAL4-hgDAF12 UAS-luciferase reporter, agonist luminescence; at 6.8 µM; hits give high values; normalized to butyrate control
row,Compound,activation
1,COc1ccc(-c2cn3ccc(C)cc3n2)cc1,14.2% (active)
2,CCCC[C@H]1C2CC(OC(=O)NCc3ccccc3)C(C2)[C@H]2CCCCN21 (stereo partly specified),-3.36%
3,N#Cc1ccc(OCC(=O)Nc2nc(-c3ccccn3)cs2)cc1,-6.22%
4,O=C(OCC(=O)N1CCOCC1)c1ccc2ccccc2c1,4.48%
5,CCCCCCCCN1C(=O)[C@@H](CC(=O)NCc2ccc(C)o2)C[C@@]2(C(=O)OC)C1=C[C@H](C(C)(C)C)O[C@@H]2C,-0.08%
6,Cc1ccc(NC(=O)Nc2cc(C)nn2-c2ccccc2)cc1,0.6%
7,C=CCN1C(=O)[C@@H](CC(=O)NCC2CCCCC2)[C@]2(C(=O)OC)CCCCC=C12,2.02%
8,CCOc1cccc(C(=O)Nc2cnn(Cc3ccccc3)c2)c1,2.99%
9,Nc1ccc2nn(-c3ccc(Cl)cc3)nc2c1,18.1% (active)
10,COc1ccc(OC)c(/C=C/C(=O)c2ccc3c(c2)OCO3)c1,-2.94%
11,CN1CCN(NC(=O)c2ccc(S(=O)(=O)N3CCCCCC3)cc2)CC1,-0.88%
12,CC(=O)c1cc(C#N)c(N2CC(C)OC(C)C2)nc1C (stereo unspecified),0.39%
13,O=C(Nc1cccc(-n2cnnn2)c1)c1cccnc1,0.26%
14,O=C(Nc1cccc(Cl)c1)c1cncn1-c1ccc(F)cc1,1.29%
15,CCC(C)(C)NC(=O)C(c1ccc(O)cc1)N(C(=O)Cn1nnc2ccccc21)c1ccc(NC(C)=O)cc1 (stereo unspecified),-2.76%
16,O=C(c1ccncc1)N1CC[C@H]2[C@H](CCCN2Cc2ccc(F)cc2)C1,5.55%
17,O=C(C(NS(=O)(=O)c1cccc2nsnc12)c1ccccc1)N1CCN(c2ccccc2)CC1 (stereo unspecified),0.47%
18,CCC(c1ccc(NC(=O)OC(C)(C)C)cc1)c1cc(OC)cc(OC)c1 (stereo unspecified),-1.91%
19,S=c1[nH]nc(Nc2ccccc2)s1,-0.56%
20,CCOC(=O)c1cc2c(nc1NC(=S)Nc1ccccc1)CC(C)(CC)OC2 (stereo unspecified),-0.06%
21,CCCNC(=O)CCc1c(C)nc2c(c(C)nn2-c2ccc(C)cc2)c1C,-0.59%
22,C(=N\Nc1ccc2ccccc2n1)/c1ccc2c(c1)OCO2,11.2% (active)
23,Cc1cccnc1CC(C)NC(=O)c1cc(COc2cncc(Cl)c2)on1 (stereo unspecified),1.14%

row,Compound,activation
1,COC(=O)C1CN(CCc2ccccc2)CCS(=O)(=O)N1Cc1cccc(Cl)c1 (stereo unspecified),-0.51%
2,CCOC(=O)[C@]12CCCC=C1N(Cc1ccc(OC)cc1)C(=O)[C@@H]2CC(=O)NCc1cccs1,-4.41%
3,Cc1ccc(-n2c(SCC(=O)Nc3ccc(S(=O)(=O)Nc4nccs4)cc3)nnc2-c2cccnc2)cc1,-1%
4,O=C(NCc1cccs1)C1CCN(S(=O)(=O)c2ccccc2[N+](=O)[O-])CC1,1.45%
5,Nn1c(SCC(=O)N2c3ccccc3Sc3ccccc32)nnc1-c1n[nH]c2c1CCC2,-2.62%
6,COc1cccc(-c2nc3cc(C)ccc3o2)c1,17.6% (active)
7,COc1ccc(CCC(C)N2CCc3ccccc3C2)cc1 (stereo unspecified),1.85%
8,CCn1c(SCCC(C)C)nnc1-c1c[nH]c2ccccc12,-2.13%
9,Nc1[nH]c(/C=C2/CCCCC2n2[nH]c(=O)n(-c3ccccc3)c2=O)c(Cc2ccccc2)[n+]1Cc1ccccc1 (stereo unspecified),0.06%
10,CC(NC(=O)c1ccco1)C(=O)Nc1nc(-c2ccccn2)cs1 (stereo unspecified),1.66%
11,Oc1ccc(-n2nnnc2SCc2c(F)cccc2Cl)cc1,0.63%
12,Cc1cccc(NC(=O)C[C@H]2CC[C@H]3[C@@H](COc4ccc(NC(=O)Nc5ccccc5)cc4C(=O)N3C)O2)c1,-1.77%
13,Cn1c(-c2ccc(C(=O)c3ccccc3)s2)nc2ccccc21,13.5% (active)
14,Cn1cc(S(=O)(=O)NC(c2ccccc2)c2ccccc2)c(=O)n(C)c1=O,-1.46%
15,CC(=O)c1cc(-c2ccc3ccccc3c2)c(=O)n2c1CCC2,0.58%
16,O=C(Nc1ccc(Br)cn1)c1ccc([N+](=O)[O-])cc1Cl,11.7% (active)
17,Brc1ccc(-c2noc(-c3ccccc3)n2)o1,15.9% (active)
18,NC(=O)Cc1ccc2sc(-c3ccccc3)nc2c1,16.9% (active)
19,CCCCCn1nnnc1-c1nc2cc3ccccc3cc2[nH]c1=O,0.65%
20,CC1CCN(C(=S)c2ccc(-c3ccc(Cl)cc3Cl)o2)CC1,-2.32%
21,Fc1cccc(Cl)c1CSc1ccc(-c2ccco2)nn1,10.6% (active)
22,COC(=O)N1Cc2ccnnc2CC1c1ccccc1Br (stereo unspecified),0.66%
23,CCS(=O)(=O)n1nc(-c2ccc(OC)cc2)nc1SC,2.82%

row,Compound,activation
1,O=C(NNC(=O)c1csc(-c2cccnc2)n1)Nc1ccc(Cl)cc1,-2.54%
2,CC(=O)c1ccc(NC(=O)CSC(=S)N2CCCC2)cc1,7.4%
3,O=C(NCCCc1ccccc1)c1cc(COc2c(F)cccc2F)on1,4.73%
4,Cc1ccc(C(=O)N(Cc2ccccn2)CC2CCCO2)cc1 (stereo unspecified),-3.33%
5,CCC1([N+](=O)[O-])COC(c2ccc(C)cc2)OC1 (stereo unspecified),1.83%
6,COc1ccc(-c2cc(-c3nnc(SCc4ccc([N+](=O)[O-])cc4)n3N)[nH]n2)cc1,3.72%
7,O=C(C(=O)N1CCC(CNS(=O)(=O)Cc2ccccc2)CC1)c1cc2ccccc2o1,-2.92%
8,N/C(=N\OC(=O)CCC1CCCCC1)c1ccccn1,14.7% (active)
9,CCC(c1nc2ccccc2[nH]1)n1c(=O)c(-c2cccs2)nc2ccccc21 (stereo unspecified),1.53%
10,Cc1cccc(NC(=O)/C=C/c2ccc3c(c2)OCO3)n1,17.7% (active)
11,O=C(CCc1ccccc1)Nc1ncc([N+](=O)[O-])s1,11.2% (active)
12,CSCCNC(=O)c1ccc2nc(Cc3ccccc3F)oc2c1,10.5% (active)
13,Cc1cccc(Nc2nc(-c3ccccc3)cs2)n1,18.8% (active)
14,C/C(=N/NC(=S)Nc1ccccc1)c1ccc2c(c1)OCO2,10.2%
15,C=CCn1cc(C(=O)NCc2ccc(Cl)cc2)c(=O)c2cc(S(=O)(=O)N(CC)CC)ccc21,0.3%
16,COc1ccc2nc(SCC(=O)Nc3c(C)cc(C)cc3C)[nH]c2c1,-0.27%
17,CC(=O)c1cc(C#N)c(SCC(=O)Nc2nccs2)nc1C,8.08%
18,O=[N+]([O-])c1ccc2c(c1)C(N1CCOCC1)/C(=C/C1(O)CCCCC1)O2 (stereo unspecified),-1.36%
19,COC(=O)[C@]12C[C@H](CC(=O)NCc3ccc(C)o3)C(=O)N(CCC3=CCCCC3)C1=C[C@H](C(C)(C)C)O[C@@H]2C,1.5%
20,c1csc(-c2nc(-c3ccncc3)no2)c1,10.9% (active)
21,O=C(c1cccc(C(F)(F)F)c1)N1CC[C@H]2[C@H](CCCN2Cc2cc(F)cc(F)c2)C1,1.35%
22,O=C(CCCCCN1C(=O)C2C3C=CC(C3)C2C1=O)Nc1ccccn1 (stereo unspecified),2.03%
23,Cc1ccc(-n2nc3cc(C)c(NC(=O)c4cccnc4)cc3n2)cc1,3.33%

row,Compound,activation
1,Cc1cc(C)c2nc(NC(=O)C3CCCO3)sc2c1 (stereo unspecified),11.9% (active)
2,COC(=O)[C@]12C[C@H](CC(=O)N3CCN(C(=O)C4CC4)CC3)C(=O)N(Cc3ccc4c(c3)OCO4)C1=C[C@H](C(C)(C)C)O[C@@H]2C,0.51%
3,COc1ccccc1CCNC(=O)C1CCN(c2nc(C)cc(C)n2)CC1,-1.32%
4,Oc1ccccc1-c1cc(-c2ccc(Cl)cc2)n[nH]1,20.1% (active)
5,COc1cccc(C(=O)Nc2nnc(S(=O)(=O)N3CCOCC3)s2)c1,3.2%
6,Brc1ccc(COCCc2cn(Cc3ccccc3)c3ccccc23)cc1,0.93%
7,COC(=O)C1=C(C)N(Cc2cccc(C(F)(F)F)c2)C(=NCc2cccc(C(F)(F)F)c2)NC1c1ccccc1C(F)(F)F (stereo unspecified),0.13%
8,Cc1ccc2nc(-c3ccc(NC(=O)CN(C)S(=O)(=O)c4ccccc4)cc3)sc2c1,11.4% (active)
9,COC(C(=O)Nc1ccc(S(=O)(=O)Nc2ccc(C)c(C)c2)cc1)c1ccccc1 (stereo unspecified),-3.51%
10,CC(=O)OCCN1CCCC12CCC(c1ccccc1)CC2 (stereo unspecified),-0.9%
11,O=C(COCc1cc(-c2ccc3c(c2)OCO3)on1)N1CCN(c2cccc(Cl)c2)CC1,1.17%
12,CCN(CC)C(=O)CSc1nc2ccccc2o1,4.9%
13,O=C(CCCCCn1c(=O)[nH]c2ccccc2c1=O)NCCc1c[nH]c2ccccc12,-0.27%
14,Cc1ccc(-c2csc(N(Cc3ccco3)C(=O)c3cccs3)n2)cc1,4.33%
15,CCOC(=O)c1cccnc1NC(=O)c1ccncc1,2.56%
16,Nc1[nH]c(C(=O)c2ccccc2)c(-c2ccc(Cl)cc2Cl)c1C(=O)c1ccccc1,0.29%
17,CCOc1cc(C(=O)N2CCc3cc(OC)c(OC)cc3C2)ccc1OC(F)F,-2.99%
18,COC(=O)C[C@H]1CC[C@H]2[C@H](COc3ccc(NC(=O)C4CC4)cc3C(=O)N2C)O1,1.59%
19,Cc1cc(F)ccc1N1CCC(N2CCN(C)C(CCO)C2)CC1 (stereo unspecified),1.51%
20,COc1ccc(CCNC(=O)CSc2nc3c([nH]2)c(=O)n(C)c(=O)n3C)cc1,0.07%
21,CCCCNC(=O)C[C@H]1C(=O)N(Cc2ccc(OC)cc2)C2=CCCC[C@@]21C(=O)OCC,-2.38%
22,COC(=O)C1CN(Cc2cn(Cc3ccc(F)cc3)nn2)CCS(=O)(=O)N1Cc1ccc(Cl)cc1 (stereo unspecified),-1.71%

# Reference: PubChem BioAssay AID687014 (The Scripps Research Institute Molecular Screening Center, 2013)
